Source: PubChem BioAssay (EPA / NIEHS)
Inconclusive results are not listed. Activity calls are given as the source filed them. Rule for the calls, unless noted: active = hit-call score of the fitted dose curve at least 0.9, where 1 is the maximum; inactive = score below 0.9.

Tests used:
[1] = ATG_GATA_CIS: Attagene CIS-FACTORIAL HepG2 Assay for human GATA Binding Protein (AID 2282944); details: HepG2 GATA cis-element reporter, Attagene multiplex mRNA; actives raise or lower the signal
Outline: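 Read-out: fluorescent reporter mRNA fragments resolved by capillary electrophoresis after RT-PCR. Human liver HepG2 cells carried transiently transfected cis-regulated reporter constructs; chemicals incubated 24 h; gain or loss of signal fitted relative to DMSO.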

[2] = target: Hypoxia-inducible factor 1-alpha (Homo sapiens) (UniProt Q16665); assay: ATG_HIF1a_CIS: Attagene CIS-FACTORIAL HepG2 Assay for human Hypoxia Inducible Factor 1 (HIF1A) (AID 2282951); details: HepG2 Attagene cis-factorial HIF1a reporter transcription; actives raise or lower the signal
Outline: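 HepG2 cells transiently transfected with multiple cis-regulated reporter transcription units measure endogenous transcription factor activity. After 24 h exposure, reporter mRNA is quantified by RT-PCR with 6-FAM labelling, HpaI digestion and capillary electrophoresis. Bidirectional fitting against DMSO.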

[3] = target: Hepatocyte nuclear factor 6 (Homo sapiens) (UniProt Q9UBC0); assay: ATG_HNF6_CIS: Attagene CIS-FACTORIAL HepG2 Assay for human Hepatocyte Nuclear Factor 6 (HNF6) (AID 2282952); details: HepG2 Attagene cis-factorial HNF6 reporter transcription; actives raise or lower the signal
Outline: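 Twenty-four-hour chemical treatment of reporter-transfected HepG2 cells precedes RNA isolation, DNase-treated reverse transcription and PCR of reporter sequences. Labelled fragments are sized by capillary electrophoresis and fitted bidirectionally versus DMSO.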

[4] = target: Heat shock factor protein 1 (Homo sapiens) (UniProt Q00613); assay: ATG_HSE_CIS: Attagene CIS-FACTORIAL HepG2 Assay for human Heat Shock Transcription Factor 1 (HSE) (AID 2282953); details: HepG2 HSE cis-reporter, Attagene RNA transcription; actives raise or lower the signal
Outline: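 Read-out: fluorescence of reporter-specific RT-PCR fragments separated by capillary electrophoresis. HepG2 carrying transfected cis-element reporter units; 24 h dosing; activity fitted in both directions relative to DMSO baseline.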

[5] = ATG_PXRE_CIS: Attagene CIS-FACTORIAL HepG2 Assay for human Pregnane X Receptor Element (PXRE) (AID 2282957); details: HepG2 Attagene CIS-FACTORIAL PXRE reporter, mRNA; actives raise or lower the signal
Outline: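 Bidirectional activity, baselined to DMSO, derived from reporter mRNA fluorescence (RT-PCR plus capillary electrophoresis) in HepG2 cells bearing cis-promoter reporter units, 24 h exposure.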

[6] = ATG_Sox_CIS: Attagene CIS-FACTORIAL HepG2 Assay for human SRY-box transcription factor (SOX) (AID 2282960); details: HepG2 Attagene cis-factorial SOX reporter, mRNA; actives raise or lower the signal
Outline: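 HepG2 cells transiently transfected with multiple cis-regulated reporter units, then dosed for 24 h. Reporter mRNA quantified by RT-PCR, fluorescent labelling, HpaI digestion and capillary electrophoresis; bidirectional fit versus DMSO.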

[7] = target: Transcription factor Sp1 (Homo sapiens) (UniProt P08047); assay: ATG_Sp1_CIS: Attagene CIS-FACTORIAL HepG2 Assay for human Specificity Protein 1 (Sp1) (AID 2282961); details: HepG2 Sp1 cis-reporter transcription, actives raise or lower the signal
Outline: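 HepG2 cells transiently transfected with multiplexed cis-regulated reporter constructs, chemical exposure 24 h. Reporter mRNA quantified by RT-PCR with capillary electrophoresis; bidirectional fit relative to DMSO.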

[8] = target: Signal transducer and activator of transcription 3 (Homo sapiens) (UniProt P40763); assay: ATG_STAT3_CIS: Attagene CIS-FACTORIAL HepG2 Assay for human Signal Transducer and Activator of Transcription 3 (STAT3) (AID 2282963); details: HepG2, Attagene cis-factorial STAT3 reporter transcription; actives raise or lower the signal
Outline: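 Readout: fluorescent reporter mRNA fragments resolved by capillary electrophoresis. Setup: HepG2 transfected with MRTUs reporting endogenous transcription-factor activity, dosed 24 h. Gain or loss of signal fitted bidirectionally against DMSO control.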

[9] = ATG_TAL_CIS: Attagene CIS-FACTORIAL HepG2 Assay for human TAL Basal Promoter (AID 2282966); details: HepG2 Attagene cis-factorial TAL promoter reporter; actives raise or lower the signal;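 note: background control endpoint measuring basal TAL promoter reporter mRNA not a specific factor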
Outline: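 Human hepatoma HepG2 cells, transfected with promoter-regulated reporter units, were treated 24 h. Reporter transcript levels, measured through RT-PCR and capillary electrophoresis, were fitted for gain or loss relative to DMSO.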

[10] = ATG_VDRE_CIS: Attagene CIS-FACTORIAL HepG2 Assay for human Vitamin D Receptor Element (VDRE) (AID 2282968); details: HepG2 VDRE cis-reporter transcription, actives raise or lower the signal
Outline: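 Transient MRTU transfection of HepG2, 24 h compound exposure. Readout: reporter transcripts via RT-PCR and capillary electrophoresis, fluorescence. Bidirectional fit vs DMSO.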

[11] = ATG_M_06_TRANS: Attagene TRANS-FACTORIAL HepG2 Assay for M06 Transcription Factor (Internal Marker) (AID 2282983; active = hit-call score of the fitted dose curve at least 0.9, where 1 is the maximum); details: HepG2 Attagene TRANS M06 internal marker reporter
Outline: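 Multi-reporter-transfected HepG2, 24 h treatment; reporter transcripts quantified via RT-PCR, primer-extension labelling and CE. DMSO-normalized gain-of-signal fit.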

[12] = target: Transcriptional activator Myb (Homo sapiens) (UniProt P10242); assay: ATG_Myb_CIS: Attagene CIS-FACTORIAL HepG2 Assay for human Myeloblastosis (Myb) Proto-Oncogene Transcription Factor (AID 2282986); details: HepG2 Attagene CIS-FACTORIAL Myb reporter transcription; actives raise or lower the signal
Outline: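 Transiently transfected HepG2 cells carrying a multiplexed cis-promoter reporter set report endogenous Myb activity after 24 h compound exposure. Reporter mRNA is read by RT-PCR with capillary electrophoresis of fluorescent products, fitted bidirectionally against DMSO.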

[13] = ATG_NFI_CIS: Attagene CIS-FACTORIAL HepG2 Assay for human Nuclear Factor I (NFI) (AID 2282989); details: HepG2 cis-regulatory reporter, NFI response element transcription; actives raise or lower the signal
Outline: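 Read-out: reporter mRNA via RT-PCR plus capillary electrophoresis with fluorescence detection. Transiently transfected HepG2 (endogenous TF activity on cis promoters), 24 h compound exposure; gain or loss of signal fitted against DMSO.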

[14] = ATG_NRF2_ARE_CIS: Attagene CIS-FACTORIAL HepG2 Assay for human Nuclear Factor Erythroid 2 Related Factor 2 (NFR2) response to Antioxidant Response Elements (ARE) (AID 2282992); details: HepG2 Attagene ARE/NRF2 reporter, transcription factor activity; actives raise or lower the signal;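 for AC50: reporter mRNA level measured by RT-PCR and capillary electrophoresis fluorescence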
Outline: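 Readout: reporter mRNA quantified by RT-PCR plus FAM-labelled primer extension, HpaI digestion and capillary electrophoresis, 24 h after dosing transfected HepG2 cells. Gain or loss of signal is fitted bidirectionally against DMSO baseline.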

[15] = target: Cellular tumor antigen p53 (Homo sapiens) (UniProt P04637); assay: ATG_p53_CIS: Attagene CIS-FACTORIAL HepG2 Assay for human p53 Transcription Factor (AID 2282994); details: HepG2 p53 cis-element reporter, Attagene mRNA; actives raise or lower the signal
Outline: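 Read-out: reporter mRNA by RT-PCR plus capillary electrophoresis with fluorescence detection. Human HepG2 liver cells carried transfected multi-reporter cis-element constructs, dosed 24 h. Gain or loss of signal fitted bidirectionally against DMSO control.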

[16] = target: Cellular tumor antigen p53 (Homo sapiens) (UniProt P04637); assay: TOX21_p53_BLA_p2_ratio: Tox21 HCT-116 p53 Agonism Beta-lactamase Assay, Ratio, Phase 2 (AID 2283592; active = hit-call score of the fitted dose curve at least 0.9, where 1 is the maximum)
Outline: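 DMSO-normalized, positive-direction endpoint derived from the 460 nm/530 nm FRET ratio in HCT116 p53 beta-lactamase reporter cells exposed 16 h at 37C and loaded with CCF4-AM for 2 h.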

[17] = target: CCAAT/enhancer-binding protein beta (Homo sapiens) (UniProt P17676); assay: ATG_C_EBP_CIS: Attagene CIS-FACTORIAL HepG2 Assay for human CCAAT/Enhancer Binding Protein (C/EBP) beta (AID 2282927); details: HepG2 Attagene cis-factorial transcription factor reporter; actives raise or lower the signal
Outline: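 Transiently transfected HepG2 (MRTU library, endogenous TF-driven promoters); 24 h dosing; total RNA → oligo(dT) RT → PCR → 6-FAM primer extension → HpaI digest → CE; fit bidirectionally vs DMSO.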

[18] = target: X-box-binding protein 1 (Homo sapiens) (UniProt P17861); assay: ATG_Xbp1_CIS: Attagene CIS-FACTORIAL HepG2 Assay for human X-box Binding Protein 1 (XBP1) (AID 2282972); details: HepG2 XBP1 cis-element reporter, Attagene multiplex; actives raise or lower the signal
Outline: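 Read-out: fluorescent reporter mRNA fragments resolved by capillary electrophoresis after RT-PCR. Human HepG2 liver cells carried transfected cis-promoter reporter units and were exposed to chemicals for 24 hours. Gain or loss of signal fitted relative to DMSO baseline.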

[19] = target: Transcription factor E2F1 (Homo sapiens) (UniProt Q01094); assay: ATG_E2F_CIS: Attagene CIS-FACTORIAL HepG2 Assay for human E2F Transcription Factor 1 (AID 2282935); details: HepG2 Attagene cis-reporter, E2F reporter RNA transcripts; actives raise or lower the signal
Outline: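 Transient MRTU transfection of HepG2; 24 h compound exposure; RNA → oligo(dT) RT → PCR → FAM label → HpaI cut → CE fluorescence. Gain/loss of signal fit against DMSO.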

[20] = target: Myc proto-oncogene protein (Homo sapiens) (UniProt P01106); assay: ATG_Myc_CIS: Attagene CIS-FACTORIAL HepG2 Assay for human Myelocytomatosis (Myc) Proto-Oncogene Transcription Factor (AID 2282990); details: HepG2, Attagene cis-reporter transcription factor activity; actives raise or lower the signal
Outline: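 Read-out: fluorescent reporter mRNA fragments resolved by capillary electrophoresis after RT-PCR. Human HepG2 liver cells carried transfected cis-element reporter units and were dosed for 24 h. Gain or loss of signal fitted relative to DMSO baseline.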

Measured: AC50

Sequence of Heat shock factor protein 1 (Homo sapiens) (Q00613 whole entry, looked up, the tested form may be a part): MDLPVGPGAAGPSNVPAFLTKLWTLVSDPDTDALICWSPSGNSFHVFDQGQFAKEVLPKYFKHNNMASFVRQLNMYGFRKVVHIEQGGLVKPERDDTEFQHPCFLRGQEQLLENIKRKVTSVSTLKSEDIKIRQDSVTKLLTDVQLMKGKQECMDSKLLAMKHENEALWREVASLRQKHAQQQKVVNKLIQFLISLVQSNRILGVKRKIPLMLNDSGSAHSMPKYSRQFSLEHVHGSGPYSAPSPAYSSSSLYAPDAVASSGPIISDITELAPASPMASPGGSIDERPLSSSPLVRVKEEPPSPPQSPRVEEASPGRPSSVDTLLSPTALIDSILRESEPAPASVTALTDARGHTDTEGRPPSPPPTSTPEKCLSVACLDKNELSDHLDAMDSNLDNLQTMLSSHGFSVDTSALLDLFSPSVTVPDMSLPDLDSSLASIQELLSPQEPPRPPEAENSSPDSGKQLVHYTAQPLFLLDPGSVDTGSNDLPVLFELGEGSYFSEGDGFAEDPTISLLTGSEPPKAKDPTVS
Sequence of Cellular tumor antigen p53 (Homo sapiens) (P04637 whole entry, looked up): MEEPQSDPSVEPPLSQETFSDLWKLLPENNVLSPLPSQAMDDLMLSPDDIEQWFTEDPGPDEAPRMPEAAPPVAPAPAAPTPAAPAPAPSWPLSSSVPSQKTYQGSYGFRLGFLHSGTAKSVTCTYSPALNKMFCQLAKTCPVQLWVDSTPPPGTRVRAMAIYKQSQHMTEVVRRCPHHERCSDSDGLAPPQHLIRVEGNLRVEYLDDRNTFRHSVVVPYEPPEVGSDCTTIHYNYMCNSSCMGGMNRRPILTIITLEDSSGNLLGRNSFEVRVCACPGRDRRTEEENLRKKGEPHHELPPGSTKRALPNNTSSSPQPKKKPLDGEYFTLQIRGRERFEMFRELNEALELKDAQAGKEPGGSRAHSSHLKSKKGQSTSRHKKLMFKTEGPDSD
Sequence of Signal transducer and activator of transcription 3 (Homo sapiens) (P40763 whole entry, looked up, the tested form may be a part): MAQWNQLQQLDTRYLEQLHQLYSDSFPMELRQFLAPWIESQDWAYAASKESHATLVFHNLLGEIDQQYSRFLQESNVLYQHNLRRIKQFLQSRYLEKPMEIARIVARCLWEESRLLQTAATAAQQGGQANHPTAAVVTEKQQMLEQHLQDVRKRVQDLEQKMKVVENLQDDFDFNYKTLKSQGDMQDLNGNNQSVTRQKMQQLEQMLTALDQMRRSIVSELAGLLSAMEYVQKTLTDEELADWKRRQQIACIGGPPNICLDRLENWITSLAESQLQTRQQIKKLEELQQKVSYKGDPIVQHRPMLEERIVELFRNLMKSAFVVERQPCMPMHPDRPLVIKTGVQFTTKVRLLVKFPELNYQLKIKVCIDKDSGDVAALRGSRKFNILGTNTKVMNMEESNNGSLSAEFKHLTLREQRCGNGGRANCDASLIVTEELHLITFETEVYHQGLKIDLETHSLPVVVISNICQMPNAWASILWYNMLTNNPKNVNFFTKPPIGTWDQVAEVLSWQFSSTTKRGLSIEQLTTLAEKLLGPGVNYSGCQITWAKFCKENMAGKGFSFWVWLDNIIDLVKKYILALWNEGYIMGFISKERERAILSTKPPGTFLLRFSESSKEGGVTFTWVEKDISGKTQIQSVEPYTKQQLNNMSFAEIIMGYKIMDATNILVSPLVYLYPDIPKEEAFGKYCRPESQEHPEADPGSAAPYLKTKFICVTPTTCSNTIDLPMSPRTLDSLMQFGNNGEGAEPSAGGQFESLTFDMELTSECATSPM
Sequence of Hypoxia-inducible factor 1-alpha (Homo sapiens) (Q16665 whole entry, looked up): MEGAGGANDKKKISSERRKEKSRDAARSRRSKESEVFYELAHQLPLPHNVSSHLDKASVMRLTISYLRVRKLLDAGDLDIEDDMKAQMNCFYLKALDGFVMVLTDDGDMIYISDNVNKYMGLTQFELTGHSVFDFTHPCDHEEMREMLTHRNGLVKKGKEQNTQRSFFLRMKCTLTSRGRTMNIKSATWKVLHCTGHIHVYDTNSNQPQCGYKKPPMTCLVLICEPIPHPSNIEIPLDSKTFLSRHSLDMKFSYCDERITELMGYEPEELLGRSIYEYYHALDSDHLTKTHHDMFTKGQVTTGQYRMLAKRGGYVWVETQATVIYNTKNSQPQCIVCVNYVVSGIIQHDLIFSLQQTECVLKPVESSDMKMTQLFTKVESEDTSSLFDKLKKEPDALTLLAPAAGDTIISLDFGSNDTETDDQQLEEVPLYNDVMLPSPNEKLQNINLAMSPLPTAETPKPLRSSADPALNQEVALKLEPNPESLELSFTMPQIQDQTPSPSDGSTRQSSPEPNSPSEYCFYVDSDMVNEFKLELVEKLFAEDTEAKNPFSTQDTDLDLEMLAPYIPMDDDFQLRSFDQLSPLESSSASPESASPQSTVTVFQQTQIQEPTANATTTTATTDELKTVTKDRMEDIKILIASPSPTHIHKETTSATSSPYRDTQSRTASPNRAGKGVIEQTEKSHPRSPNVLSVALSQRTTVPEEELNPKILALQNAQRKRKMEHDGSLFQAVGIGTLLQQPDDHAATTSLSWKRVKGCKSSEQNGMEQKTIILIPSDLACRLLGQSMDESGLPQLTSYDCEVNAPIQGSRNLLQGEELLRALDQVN
Sequence of Hepatocyte nuclear factor 6 (Homo sapiens) (Q9UBC0 whole entry, looked up, the tested form may be a part): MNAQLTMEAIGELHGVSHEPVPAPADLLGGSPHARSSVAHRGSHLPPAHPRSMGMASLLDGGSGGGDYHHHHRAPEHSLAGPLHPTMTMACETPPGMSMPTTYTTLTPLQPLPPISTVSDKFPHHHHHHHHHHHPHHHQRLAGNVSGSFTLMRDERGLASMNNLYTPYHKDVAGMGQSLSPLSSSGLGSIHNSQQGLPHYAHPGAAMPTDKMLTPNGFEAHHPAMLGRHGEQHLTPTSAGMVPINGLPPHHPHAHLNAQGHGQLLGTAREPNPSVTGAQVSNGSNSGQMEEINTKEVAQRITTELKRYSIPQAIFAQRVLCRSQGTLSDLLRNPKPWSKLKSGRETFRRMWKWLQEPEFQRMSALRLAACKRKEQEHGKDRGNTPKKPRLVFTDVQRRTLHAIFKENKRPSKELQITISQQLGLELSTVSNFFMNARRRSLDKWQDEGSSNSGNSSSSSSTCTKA
Sequence of Transcription factor Sp1 (Homo sapiens) (P08047 whole entry, looked up): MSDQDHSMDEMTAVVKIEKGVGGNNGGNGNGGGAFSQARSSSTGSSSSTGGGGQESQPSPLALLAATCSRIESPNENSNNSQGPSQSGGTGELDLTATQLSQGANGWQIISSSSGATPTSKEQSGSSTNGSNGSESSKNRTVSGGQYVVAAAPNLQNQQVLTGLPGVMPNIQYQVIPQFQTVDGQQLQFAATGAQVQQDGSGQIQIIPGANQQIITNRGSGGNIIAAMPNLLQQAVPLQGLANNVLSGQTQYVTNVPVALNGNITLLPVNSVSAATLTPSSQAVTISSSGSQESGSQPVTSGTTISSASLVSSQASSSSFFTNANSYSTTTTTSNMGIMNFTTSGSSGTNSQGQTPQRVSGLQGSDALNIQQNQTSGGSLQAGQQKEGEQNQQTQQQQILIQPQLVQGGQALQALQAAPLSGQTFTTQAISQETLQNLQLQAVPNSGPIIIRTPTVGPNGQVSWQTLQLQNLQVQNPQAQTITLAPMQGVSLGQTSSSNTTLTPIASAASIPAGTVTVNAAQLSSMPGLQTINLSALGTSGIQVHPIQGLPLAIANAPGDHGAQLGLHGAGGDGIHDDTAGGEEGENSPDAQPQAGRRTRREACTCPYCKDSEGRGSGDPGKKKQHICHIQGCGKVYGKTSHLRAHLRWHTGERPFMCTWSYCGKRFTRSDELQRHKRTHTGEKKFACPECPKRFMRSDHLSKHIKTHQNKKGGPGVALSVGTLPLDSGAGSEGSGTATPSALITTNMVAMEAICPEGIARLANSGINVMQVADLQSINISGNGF
Sequence of X-box-binding protein 1 (Homo sapiens) (P17861 whole entry, looked up, the tested form may be a part): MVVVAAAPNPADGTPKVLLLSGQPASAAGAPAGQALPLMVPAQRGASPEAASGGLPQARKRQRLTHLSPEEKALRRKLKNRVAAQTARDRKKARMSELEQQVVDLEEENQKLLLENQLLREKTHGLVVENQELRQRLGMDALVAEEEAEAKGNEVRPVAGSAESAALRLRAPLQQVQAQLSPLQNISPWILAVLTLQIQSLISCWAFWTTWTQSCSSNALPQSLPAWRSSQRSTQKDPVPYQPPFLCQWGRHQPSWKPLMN
Sequence of Transcriptional activator Myb (Homo sapiens) (P10242 whole entry, looked up): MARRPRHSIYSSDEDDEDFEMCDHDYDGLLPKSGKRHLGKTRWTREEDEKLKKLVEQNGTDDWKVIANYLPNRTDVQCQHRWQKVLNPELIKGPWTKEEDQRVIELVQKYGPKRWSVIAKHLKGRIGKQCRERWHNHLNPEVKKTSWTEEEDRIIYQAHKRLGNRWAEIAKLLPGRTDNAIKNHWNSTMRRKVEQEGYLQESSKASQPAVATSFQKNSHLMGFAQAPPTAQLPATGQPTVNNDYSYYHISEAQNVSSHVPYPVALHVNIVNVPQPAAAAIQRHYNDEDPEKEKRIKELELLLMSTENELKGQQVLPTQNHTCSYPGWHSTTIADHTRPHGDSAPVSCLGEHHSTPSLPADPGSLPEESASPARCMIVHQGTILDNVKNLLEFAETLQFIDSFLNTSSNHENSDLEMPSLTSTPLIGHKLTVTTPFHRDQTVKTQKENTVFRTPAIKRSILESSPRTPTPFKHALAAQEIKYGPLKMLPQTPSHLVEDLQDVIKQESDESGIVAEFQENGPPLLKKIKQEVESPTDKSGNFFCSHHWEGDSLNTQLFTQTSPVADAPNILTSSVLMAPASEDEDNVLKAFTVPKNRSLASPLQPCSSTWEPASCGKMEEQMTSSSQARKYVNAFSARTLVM
Sequence of CCAAT/enhancer-binding protein beta (Homo sapiens) (P17676 whole entry, looked up): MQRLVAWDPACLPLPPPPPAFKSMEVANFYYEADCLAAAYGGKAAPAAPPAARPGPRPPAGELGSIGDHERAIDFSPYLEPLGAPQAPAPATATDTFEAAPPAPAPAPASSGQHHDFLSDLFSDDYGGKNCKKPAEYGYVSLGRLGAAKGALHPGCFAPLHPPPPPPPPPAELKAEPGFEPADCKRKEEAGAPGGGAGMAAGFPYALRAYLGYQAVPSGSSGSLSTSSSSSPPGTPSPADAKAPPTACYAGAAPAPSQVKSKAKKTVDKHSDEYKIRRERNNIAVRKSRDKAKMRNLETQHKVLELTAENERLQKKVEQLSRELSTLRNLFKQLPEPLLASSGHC

O=C1NC(=O)[C@@H]2CC=CC[C@H]12
not listed: [17] | [18] | [19] | [20]
inactive: all other assays above

CC1=CCCC(C)(C)C12CCC(C)O2 (stereo unspecified)
active: [14] 17.5 µM
not listed: [5] | [8] | [10] | [19] | [20]
inactive: all other assays above

COC(=O)CCSCCC(=O)OC
not listed: [5] | [10] | [11] | [12] | [15] | [16] | [17] | [20]
inactive: all other assays above

CN(C)Cc1cc(C(C)(C)C)c(O)c(C(C)(C)C)c1
active: [5] 3.41 µM | [14] 37.8 µM
not listed: [7] | [9] | [11] | [12] | [16] | [17] | [18]
inactive: all other assays above
